Sampled rows, rich in hits. Any-hit rate of the full collection: about 3%.
C8 TRAIL sens: sensitizes caspase-8 expressing cells to TRAIL; inhibition (viability loss, TRAIL sensitization), % at 10 µM; 360,000 tested, 1% active; AID 624354; NB7+C8 cells + TRAIL, ATPlite viability luminescence;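 active means compounds causing at least 50% loss of cell viability in the single-dose screen, relative to plate controls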
SENP8 block-1: SENP8 (human) protease inhibition. inhibition, % at 20 µM. Q96LD8. recombinant SENP8, Nedd8 substrate fluorescence. 360,000 tested, 0.64% active; in the data active means inhibition mostly above about 40%, no sharp cut-off; inactive means mostly below about 27%
SENP8 block-2: blocks the human protease SENP8; Q96LD8; purified SENP8, Z-RLRGG-aminoluciferin cleavage, luminescence; inhibition, % at 10 µM; 330,000 tested, 1.2% active; in the data active means inhibition above about 50%
SENP7 block: blocks the human protease SENP7; Q9BQF6; recombinant SENP7, Z-RLRGG-aminoluciferin luminescence, 40 min; inhibition, % at 5 µM; 330,000 tested, 1.5% active; AID 434973;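 active means inhibition above about 50% at the single test dose, limit read from the data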
PPC-1+TRAIL kill: compounds killing PPC-1 cancer cells with TRAIL present (potentiator screen, no TRAIL-free arm); cell killing (% activity), % at 4 µM or 5 µM; AID 1443; PPC-1 cells + TRAIL, ATPLite viability luminescence; 220,000 tested, 0.41% active;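 active means cell killing above 50% in the first pass at 4 µM, then a duplicate retest at 5 µM averaging 50% or more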
SENP6 inh: blocks the human protease SENP6; Q9GZR1; Recombinant SENP6 catalytic domain, aminoluciferin luminescence; inhibition, % at 10 µM; 330,000 tested, 1.8% active;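 active means inhibition above about 50% at the single tested dose, limit read from the data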
Target sequence (Q9GZR1 628-1112 limits assumed): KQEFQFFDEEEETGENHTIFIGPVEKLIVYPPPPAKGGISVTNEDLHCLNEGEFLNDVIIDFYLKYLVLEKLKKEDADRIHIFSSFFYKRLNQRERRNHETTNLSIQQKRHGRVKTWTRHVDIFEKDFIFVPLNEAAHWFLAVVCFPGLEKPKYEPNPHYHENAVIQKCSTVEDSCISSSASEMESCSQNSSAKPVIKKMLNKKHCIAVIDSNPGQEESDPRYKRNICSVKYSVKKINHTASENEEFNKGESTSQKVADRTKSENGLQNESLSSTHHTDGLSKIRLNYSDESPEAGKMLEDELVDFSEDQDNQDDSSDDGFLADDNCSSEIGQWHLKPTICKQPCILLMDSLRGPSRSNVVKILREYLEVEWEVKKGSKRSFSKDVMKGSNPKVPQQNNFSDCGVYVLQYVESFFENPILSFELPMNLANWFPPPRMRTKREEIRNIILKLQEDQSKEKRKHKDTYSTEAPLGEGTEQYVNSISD
SENP8 confirm: human SENP8 inhibition, confirmed; shares compounds with SENP7 block; Recombinant SENP8, Z-RLRGG-aminoluciferin luminescence, 60 min; inhibition, % at 12.5 µM; 6,200 tested, 40% active;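 active means mean inhibition across replicates above about 50%, limit read from the data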
SENP6 confirm: confirmation of human SENP6 protease inhibitors | 6,200 tested, 58% active | AID 488915 | inhibition, % at 12.5 µM | recombinant SENP6, Z-RLRGG-aminoluciferin luminescence | shares compounds with SENP7 block
SENP7 confirm: human SENP7 inhibition, confirmed; shares compounds with SENP7 block; recombinant SENP7, Z-RLRGG-aminoluciferin luminescence, 40 min; inhibition, % at 12.5 µM; 6,200 tested, 69% active
Casp3 select: inhibits human caspase-3 in SENP selectivity test; shares compounds with SENP7 block; purified caspase-3, Z-DEVD-aminoluciferin luminescence, 60 min; inhibition, % at 12.5 µM; 6,200 tested, 60% active; AID 488918;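 active means mean inhibition above about 50%, limit read from the data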
Luc interf: interferes with luciferase luminescence in SENP counter-screen; shares compounds with SENP7 block; Pre-incubated SENP8/Z-RLRGG-aminoluciferin, luciferase luminescence interference; inhibition, % at 12.5 µM; 6,200 tested, 39% active; AID 488919;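 active means mean inhibition above about 50% when retested at one dose, limit read from the data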
Numbers stand for hits; n = inactive; x = no result shown.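 How the source made its calls, unless noted: active means mean inhibition above about 50% in the one-dose retest (limit read from the data); inactive means the rest.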

SMILES	C8 TRAIL sens	SENP8 block-1	SENP8 block-2	SENP7 block	PPC-1+TRAIL kill	SENP6 inh	SENP8 confirm	SENP6 confirm	SENP7 confirm	Casp3 select	Luc interf
Cc1[nH]n(C(N)=S)c(=O)c1N=Nc1ccc([N+](=O)[O-])cc1Cl	n	n	95	70	x	94	81	95	98	79	n
Oc1ccc(C=NNc2nc3ccccc3s2)c(O)c1	n	n	x	x	x	x	x	x	x	x	x
C/C(=N\Nc1cc(C)nc(-c2ccccc2O)n1)c1ccccc1O	n	n	n	n	n	n	x	x	x	x	x
CN(CC(=O)N1CCN(Cc2ccccc2)CC1)C(=O)Cc1ccc(Cl)c(Cl)c1	n	n	n	n	x	n	x	x	x	x	x
CC1(C)C2CCC1(CS(=O)(=O)NC(CC(=O)O)c1cccc(Br)c1)C(=O)C2 (stereo unspecified)	n	n	n	n	x	n	x	x	x	x	x
CCC(C)COC(=O)c1ccc(C(=O)O)cc1 (stereo unspecified)	n	n	n	n	n	62	n	n	81	86	70
c1ccc(-c2noc(-c3cccc4ccccc34)n2)cc1	n	n	n	n	n	n	x	x	x	x	x
Cc1ccccc1C(=O)O/N=C(\N)c1ccccc1	91.5	n	93.1	100.1	x	94.8	96.9	97.7	102.2	98.1	95.6
CCN(CC)c1ccc(/C=N/NC(=O)c2ccco2)c(O)c1	n	n	n	63	n	59	n	59	86	60	65
O=C(C(=O)N1CCN(c2ccccc2)CC1)c1ccncc1	n	n	x	x	x	x	x	x	x	x	x
O=C1c2ccccc2C(=O)C1(CO)c1ccccc1	n	n	n	n	n	56	n	50	82	77	n
O=C(O)COc1ccc2nsnc2c1Cl	n	n	n	n	n	n	x	x	x	x	x
CC1=NN(c2ccc(C)cc2)C(=O)/C1=C\c1ccc(Br)s1	n	n	n	n	n	n	x	x	x	x	x
NC(=O)c1ccsc1NC(=O)c1ccc(S(=O)(=O)N2CCCC2)cc1	n	n	n	n	n	n	x	x	x	x	x
COc1ccc(C(=S)N2CCOCC2)cc1OC(=O)c1ccc(C)cc1	n	n	n	n	x	n	x	x	x	x	x
CCOC(=O)c1c(N)sc(C(=O)Nc2ccccc2F)c1C	n	n	74	78	n	81	63	63	88	67	n
COc1ccc(C/C(=N\OC(C)=O)c2ccc(OC)cc2)cc1	n	n	91	98	x	96	92	96	102	96	95
c1csc(-c2nc(CN3CCSCC3)cs2)c1	n	n	74	88	n	80	80	80	96	94	86
CCn1c(/N=C/c2c[nH]c3ccccc23)nc2ccccc21	n	n	53	n	n	72	69	71	92	n	79
Cc1cc(-n2c(C)cc(C(=O)COc3ccc(F)c(F)c3)c2C)no1	n	n	n	n	x	63.8	60.3	59.1	81.2	n	n
Cc1ccc(C)c(NC(=O)c2cc(-c3cc(C)ccc3O)n[nH]2)c1	n	n	n	66	x	n	n	n	82	n	n
Nc1cccc2c(O)cc(S(=O)(=O)O)cc12	n	n	x	x	x	x	x	x	x	x	x
Oc1ccc(/C=N/Nc2cc(N3CCCC3)nc(N3CCCC3)n2)cc1	n	n	n	78	n	n	n	61	79	n	n
COc1cccc2sc(N(C)c3ccccc3)nc12	60	n	76	89	n	n	n	83	96	78	83
c1ccc(Cn2ccc(-c3cnc(-c4ccccc4)s3)n2)cc1	n	n	64	80	n	81	n	78	92	63	64
SMILES	C8 TRAIL sens	SENP8 block-1	SENP8 block-2	SENP7 block	PPC-1+TRAIL kill	SENP6 inh	SENP8 confirm	SENP6 confirm	SENP7 confirm	Casp3 select	Luc interf
O=C(Nc1ccc(Cl)cc1)P(=O)(O)c1ccccc1	n	n	x	x	x	x	x	x	x	x	x
CC1(c2ccc(OC(F)F)cc2)NC(=O)N(CC(=O)Nc2ccc(Cl)cc2F)C1=O (stereo unspecified)	n	n	n	n	x	n	x	x	x	x	x
COc1cc2c(cc1OC)C(NNC(=O)c1ccc(Br)o1)=NC(C)(C)C2	n	n	n	n	x	n	x	x	x	x	x
COC(=O)c1sccc1-c1ccc(C(=O)Nc2cccnc2)o1	n	n	n	52.5	n	n	n	n	76.3	59.3	n
COc1ccc(OC(=O)c2cc3ccccc3o2)cc1	n	n	n	70.7	n	60.8	n	n	88.9	n	n
NC(Cc1ccc(Cl)cc1)c1csc(NC(=O)NCCc2ccccc2)n1 (stereo unspecified)	n	n	x	x	x	x	x	x	x	x	x
COc1ccc(Cl)cc1NC(=O)CN(C)C(C)C(=O)NC(=O)NC1CCCCC1 (stereo unspecified)	n	n	n	n	x	n	x	x	x	x	x
CC(=O)N1CCN(Cc2cc(=O)oc3ccccc23)CC1	n	n	x	x	x	x	x	x	x	x	x
Cc1ccc(SCCC(=O)Nc2ccccc2Br)cc1	n	n	n	n	n	58.4	n	n	77.6	n	51.3
O=C(c1ccccc1)c1cc2ccccc2o1	n	n	50.8	65.5	n	74.3	n	58.1	82.5	52.9	n
N/C(=N\OC(=O)/C=C/c1ccccc1)c1ccc(Cl)cc1	n	n	n	n	n	n	x	x	x	x	x
CC(C)(C)c1nnc(NS(=O)(=O)c2ccc([N+](=O)[O-])cc2)s1	n	n	n	n	x	n	x	x	x	x	x
Oc1cccc(/C=N/Nc2cc(N3CCCC3)nc(N3CCCC3)n2)c1	n	n	n	51	n	57	n	66	n	n	n
COc1ccc(N2CC(C(=O)N[C@H](C(=O)NC3CCCCC3)C(C)C)CC2=O)cc1 (stereo partly specified)	n	n	n	n	x	n	x	x	x	x	x
Cc1ccc(NC(=O)c2oc3ccccc3c2C)nc1	n	n	n	n	x	55	n	n	70	n	n
CCCCCCCCCCCCCCCC[n+]1cccc(C(=O)N(CC)CC)c1	n	n	n	n	n	n	x	x	x	x	x
O=C(Nc1ccc(CSc2ccccc2)cc1)c1ccccc1	n	n	n	59.4	n	n	n	n	n	n	n
CN(Cc1cccnc1)C(=O)c1ccc(Cl)c(NS(=O)(=O)c2ccc(F)cc2)c1	n	n	n	n	x	n	x	x	x	x	x
